Rows were chosen to be rich in hits. Some 1% of all compounds tested hit in one or more screens of this group.
PTAP TSG101 blk: qHTS Assay for Iinhibitors of HIV-1 Budding by Blocking the Interaction of PTAP/TSG101; Fluorescence polarization, FITC-PTAP peptide / Tsg101 binding; 340,000 tested, under 10 active; Tumor susceptibility gene 101 protein (Homo sapiens), Q99816; Potency, µM (highest dose often 115 µM), without a hit: at the top dose activity change, negative = inhibition, usual class: inhibitors; active = well fitted inhibition curve with a large enough effect in the main read-out, with a control signal flat, not every such curve was filed as active; inconclusive = small, poorly fitted or top-dose-only effect, or effect the other way, or a change in a side signal; inactive = no such curve, though single readings can be large or run the other way; note: potency is the fitted concentration of half-maximal effect; % of control where 0% means no effect
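Steps: Tsg101 binding domain dispensed (10 uM final), compounds pinned in DMSO, FITC-labeled PTAP-motif peptide added (50 nM final); after 20 min binding at room temperature, polarization measured.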
TRPML1 inh: qHTS for Inhibitors of the Human Mucolipin Transient Receptor Potential 1 (TRPML1) | Mucolipin-1 (Homo sapiens), Q9GZU1 | TRPML1-inducible cells, Ca2+ dye fluorescence, FDSS; stronger effect = lower value; inhibition of EC80 agonist-evoked calcium signal | activity change, negative = inhibition, % (test concentration not listed) | 0.02% of 390,000 active; in the data active = activity change below about -50%; inconclusive = between about -30% and that limit;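 note: stimulus is agonist 54-4 at its EC80 concentration; % is set by controls: 0 for no effect and ±100 for the full control effect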
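Calcium fluorescence in TRPML1-DL cells induced overnight with Tet: a 110 s read after compound pin addition, then a 110 s antagonist read after challenge with 54-4 at 4 uM final (EC80).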
GRP78 ERSR act: qHTS for Inducers of the Endoplasmic Reticulum Stress Response (ERSR) in Human Glioma: qHTS; 0.02% of 420,000 active; AID 602332, 2012; U87-MG GRP78 promoter luciferase reporter, 16 h; Potency, µM, for the others: top-dose activation, usual class: activators; active = well fitted activation curve with a large enough effect; inconclusive = small, poorly fitted or top-dose-only effect; inactive = no such curve, though single readings can be large or run the other way; note: potency is the fitted concentration of half-maximal effect; series mostly up to about 76 µM; % of control where 0% means no effect; nearly all actives have a fitted effect of over 35% in size
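ERSR induction read as luciferase luminescence (Bright-Glo, 10 min at room temperature) in stably transfected human U87-MG glioma cells exposed to compounds for 16 h, using GRP78 as sensor.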
KCNH2 3.1 block: qHTS for Inhibitors of KCHN2 3.1: Mutant qHTS; Potassium voltage-gated channel subfamily H member 2, brain isoform KCNH2 3.1 (human); U2OS KCNH2 3.1, thallium flux FluxOr; stronger effect = lower value; 0.95% of 340,000 active; activity change, % (tested at about 1.8 µM); AID 720553, 2013;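 active = maximum activity change below -70%; inconclusive = maximum activity change from -70% to -50%; inactive = maximum activity change above -50%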;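 note: thallium influx rate constant from kinetic fluorescence after stimulation buffer; % is set by controls: 0 for no effect and ±100 for the full control effect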
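U2OS cells transduced with KCNH2 3.1 mutant virus (1.77 x 10^8 /mL, 4 h), plated overnight at 37 C, loaded 45 min with FluxOr dye plus Red40 quencher. Thallium flux rate constant from kinetic reads after stimulation buffer, normalised to controls.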
TRPML1 agonist: qHTS for Agonists of the Human Mucolipin Transient Receptor Potential 1 (TRPML1); TRPML1-expressing cells, Ca2+ dye fluorescence, FDSS; activation, % (no concentration beside the values); 0.12% of 410,000 active; in the data active = activation above about 50%; inconclusive = mostly about 30% to 49%; note: 0% is about no effect
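Tetracycline-induced TRPML1-DL cells are seeded and incubated overnight before loading with a no-wash Ca2+ dye and quencher. Agonist activity is taken from the 110 s fluorescence read following compound pin-transfer on an FDSS, before EC80 54-4 challenge.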
KCNH2 WT inh: qHTS for Inhibitors of KCHN2 3.1: Wildtype qHTS | U2OS, BacMam KCNH2, thallium flux FluxOr; stronger effect = lower value | activity change, % at 1.84 µM | 0.37% of 340,000 active;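 active = maximum activity change below -70%; inconclusive = maximum activity change between -70% and -50%; inactive = maximum activity change above -50%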; note: % is set by controls: 0 for no effect and ±100 for the full control effect
Target sequence (Q12809 whole entry, looked up): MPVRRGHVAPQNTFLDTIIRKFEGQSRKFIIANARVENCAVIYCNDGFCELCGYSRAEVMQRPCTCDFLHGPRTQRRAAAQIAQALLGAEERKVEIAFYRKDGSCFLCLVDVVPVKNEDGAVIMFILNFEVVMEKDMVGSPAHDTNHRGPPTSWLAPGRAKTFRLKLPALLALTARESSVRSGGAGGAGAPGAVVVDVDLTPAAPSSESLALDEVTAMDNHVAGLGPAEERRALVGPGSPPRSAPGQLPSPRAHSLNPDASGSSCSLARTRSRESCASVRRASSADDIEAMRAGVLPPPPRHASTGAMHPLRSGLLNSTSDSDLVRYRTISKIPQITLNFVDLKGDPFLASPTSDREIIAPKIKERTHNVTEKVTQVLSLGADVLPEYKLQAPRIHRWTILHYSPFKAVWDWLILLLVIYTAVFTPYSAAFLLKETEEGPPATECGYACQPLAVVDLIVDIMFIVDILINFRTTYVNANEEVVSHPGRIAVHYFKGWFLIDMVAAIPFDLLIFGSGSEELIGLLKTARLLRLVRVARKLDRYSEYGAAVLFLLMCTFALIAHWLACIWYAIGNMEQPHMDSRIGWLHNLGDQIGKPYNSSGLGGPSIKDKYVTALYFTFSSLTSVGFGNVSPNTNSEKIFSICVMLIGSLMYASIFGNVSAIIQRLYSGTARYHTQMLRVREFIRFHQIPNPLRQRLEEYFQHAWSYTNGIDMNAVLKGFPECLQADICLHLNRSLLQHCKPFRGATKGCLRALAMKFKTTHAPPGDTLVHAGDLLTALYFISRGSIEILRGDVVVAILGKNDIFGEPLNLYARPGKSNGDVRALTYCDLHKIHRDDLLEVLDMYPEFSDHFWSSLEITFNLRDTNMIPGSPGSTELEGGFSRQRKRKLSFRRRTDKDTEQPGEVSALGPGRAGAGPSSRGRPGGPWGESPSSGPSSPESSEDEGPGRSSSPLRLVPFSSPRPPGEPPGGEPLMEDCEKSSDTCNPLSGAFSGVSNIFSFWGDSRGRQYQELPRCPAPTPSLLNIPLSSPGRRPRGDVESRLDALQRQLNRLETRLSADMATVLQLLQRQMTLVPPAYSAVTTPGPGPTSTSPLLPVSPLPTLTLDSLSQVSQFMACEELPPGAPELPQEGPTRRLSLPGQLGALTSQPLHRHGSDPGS
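U2OS cells transduced with wild-type KCNH2 virus are loaded with FluxOr dye for 45 min, and thallium flux is measured in kinetic reads before and after stimulation buffer. Rate constants are normalized to DMSO controls.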
* = called active by the depositor; ? = inconclusive; nt = no result shown.

SMILES | PTAP TSG101 blk | TRPML1 inh | GRP78 ERSR act | KCNH2 3.1 block | TRPML1 agonist | KCNH2 WT inh
CN1CCN(c2ccc(NC(=O)COc3cccc4ccccc34)cc2)CC1 | -3% | -14 | 2% | -35 | 0 | -1
O=C(Nc1ccccc1Cl)c1ccc(Cl)cc1Cl | -9% | -8 | 2% | -72* | 2 | -13
CN1CCN(C2Cc3ccc(F)cc3Sc3cc(F)c(Cl)cc32)CC1 (stereo not drawn) | 0% | 1 | -12% | -88* | 2 | -41
CCOc1ccc(CN2CCC(n3nccc3NC(=O)CCCc3ccccc3)CC2)cc1 | 1% | 4 | -3% | 4 | -1 | -132*
CC(=O)N1c2ccc(S(=O)(=O)NCCC(=O)NCc3ccc(F)cc3)cc2CC1C (stereo not drawn) | -12% | -24 | 2% | 4 | 0 | -10
O=C1c2[nH]nc(-c3ccccc3O)c2C(c2cccc(Cl)c2)N1CC1CCCO1 (stereo not drawn) | 0% | 76 | 0% | -191* | 1 | -137*
Clc1ccc(CSc2nnc(-c3ccncc3)s2)cc1 | 0% | 37 | -2% | 22 | 2 | -1
COc1ccccc1N1CCN(c2nc(CNC(=O)c3ccccc3F)nc3ccccc23)CC1 | nt | nt | -4% | nt | nt | nt
Cc1cccc(C(=O)NNC(=S)NC(=O)c2cccs2)c1 | 1% | 2 | ? | 5 | 66* | -25
CSc1ccccc1NC(=O)c1ccco1 | -3% | 4 | -1% | 27 | 0 | -281*
COc1ccc(/C=C(/NC(=O)c2cccs2)C(=O)Nc2ccc(C)cc2)cc1OC | 2% | 23 | -2% | 8 | 0 | 1
COc1ccc(OC)c(-c2csc(NC(=O)C3COc4ccccc4O3)n2)c1 (stereo not drawn) | -3% | 22 | -5% | -1 | 4 | -1
Cc1ccccc1C1(CC(=O)N2CCCC(C)C2)CC(=O)N(Cc2cccnc2)C1=O (stereo not drawn) | nt | nt | 0% | nt | nt | nt
CCOc1ccc(NC(=O)CSc2nnnn2C2CCCC2)cc1 | -13% | 86 | -4% | -199* | 0 | -142*
C[C@H](CO)N1C[C@H](C)[C@H](CN(C)C(=O)c2cc(-c3ccccc3)on2)OCc2cnnn2CCCC1=O | nt | 37 | -3% | 1 | 0 | 0
CC(C)C[C@H](NC(=O)c1nc[nH]c1C(=O)NCC(=O)OCc1ccccc1)C(=O)OCc1ccccc1 | -6% | 0 | ? | -3 | 0 | -121*
COc1ccc(N2C(=O)c3ccc(C(=O)Nc4cc(OC)ccc4OC)cc3C2=O)cc1 | -3% | 63 | -4% | -96* | 0 | 9
O=C1Nc2ccccc2N(O)N1c1ccc(Cl)c(Cl)c1 | -10% | -8 | 8% | 2 | 0 | 6
CCN(CC)CC(=O)N1c2ccccc2Sc2ccccc21 | -1% | 23 | -4% | 18 | 1 | 2
Cc1ccc(C)c(N2CCN(C(=O)C3CCN(C(=O)c4cc5sccc5n4C)CC3)CC2)c1 | nt | 5 | -3% | nt | 1 | nt
COCC1CCN(C(=O)c2oc3c(F)cccc3c2C)C1 (stereo not drawn) | -1% | 2 | ? | 2 | 0 | 5
O=C(Nc1ccccc1)c1ccc(-c2ccc(Br)cc2)o1 | -3% | 4 | 10% | -1 | 2 | 8
Cc1cc(N/N=C/c2ccc(N(C)C)cc2)nc(NCc2ccccc2)n1 | 0% | 13 | 1% | -4 | 6 | 1
C=CCOc1ccccc1CN1CCC(Cc2ccccc2)CC1 | -7% | -19 | -6% | -87* | 1 | 39
CN1CCCN(C(c2ccccc2)c2ccc(Cl)cc2)CC1 (stereo not drawn) | -1% | 0 | -4% | -99* | 3 | -22
SMILES | PTAP TSG101 blk | TRPML1 inh | GRP78 ERSR act | KCNH2 3.1 block | TRPML1 agonist | KCNH2 WT inh
O=c1oc2ccccc2cc1-c1nc2c(s1)CCCC2 | 0% | -5 | -5% | -87* | 0 | 1
Cc1ccnn1CC(=O)N1CCOc2c(cc(-c3ncc(C(F)(F)F)cc3Cl)cc2OCC2CCCO2)C1 (stereo not drawn) | nt | nt | -3% | nt | nt | nt
CC1CC(C)CN(CC(O)COCCOc2ccc(Br)cc2)C1 (stereo not drawn) | -2% | 7 | -3% | -9 | 1 | 6
CC(C)(C)n1ncc2c(=O)n(Cc3ccccc3-c3ccccc3)cnc21 | nt | 7 | 0% | nt | 2 | nt
CN(C)c1nc2cc(Cl)ccc2cc1CN(Cc1ccc2c(c1)OCO2)C(=O)c1ccoc1 | nt | nt | -3% | nt | nt | nt
O=C(Nc1cccnc1)c1ccc2snnc2c1 | -8% | -2 | 0% | -125* | -1 | -151*
CN(Cc1ccno1)Cc1cn(Cc2ccccc2)nc1-c1ccc2c(c1)OCO2 | -1% | -18 | -3% | -95* | 1 | -14
COc1ccc(/C=C/C(=O)NCC2Cc3cccc(-c4nc(C)cnc4C)c3O2)cc1OC (stereo not drawn) | nt | nt | -3% | nt | nt | nt
COc1ccc(C(CNC(=O)/C=C/c2c(Cl)nc3ccccn23)N(C)C)cc1 (stereo not drawn) | -2% | 22 | -3% | -87* | -1 | -1
Cc1ccc(C(=O)N2CCN(CCNC(=O)C(=O)Nc3ccc(Cl)cc3)CC2)cc1 | 2% | -11 | 13% | -87* | -1 | 9
O=C(Nc1ccc(C(=O)N2CCN(c3ccncc3)CC2)cc1)c1ccc(Br)o1 | nt | nt | nt | nt | 0 | nt
Cc1ccc(CNC(=O)COC(=O)c2ccccc2OCC(=O)Nc2ccc(Br)cc2)cc1 | nt | nt | nt | nt | 0 | nt
CC(C)C(NS(C)(=O)=O)c1nnc2n1CCN(Cc1cccc3ncccc13)CC2 (stereo not drawn) | nt | nt | -3% | nt | nt | nt
Cc1ccc(CNc2nc(CN3CCCCC3c3cccnc3)nc3ccccc23)o1 (stereo not drawn) | nt | nt | -9% | nt | nt | nt
COCc1c(C(=O)N2CCN(C)CC2)cnn1-c1ncc2c(n1)-c1ccccc1CCC2 | nt | nt | -3% | nt | nt | nt
